Screening data deposited in PubChem BioAssay by several laboratories.
tim23-1 inh: growth inhibitors of tim23-1 mutant yeast, primary screen, luminescence, uHTS; S. cerevisiae tim23-1 growth, BacTiter-Glo luminescence, 24 h; 330,000 tested, 1.3% active; AID 463212, 2010; inhibition, % at 20 µM;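 active = growth inhibition of the mutant yeast at or above 50%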;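 also: temperature-sensitive mutant grown at 25 °C; plate controls were DMSO-treated mutant yeast for no effect and medium wells lacking yeast for full effect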
NALP3 yeast inh: NALP3 inflammasome inhibitors in reconstituted yeast, primary screen, luminescence, uHTS. Yeast reconstituted NLRP3/ASC/caspase-1, beta-gal luminescence, 24 h. inhibition, % at 10 µM. 330,000 tested, 0.39% active. AID 2825, 2010;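 active = inhibition of 50% or more; inactive = inhibition below 50%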;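 also: plate controls were induced DMSO wells for no effect and uninduced yeast grown without galactose for full effect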
tim10-1 inh: growth inhibitors of tim10-1 mutant yeast, primary screen, luminescence, uHTS; inhibition, % at 20 µM; S. cerevisiae tim10-1 ts strain growth, BacTiter-Glo, 24 h; 330,000 tested, 2.2% active; AID 463190, 2010;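 active = inhibition of at least 40%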;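 also: mutant grown at 25 °C; 0% = DMSO wells with yeast and 100% = wells holding no yeast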
TIM10 inh: growth inhibitors of isogenic TIM10 control yeast, primary screen, counter-screen for tim10-1 yeast inhibitor project, luminescence, uHTS; S. cerevisiae TIM10 strain growth, BacTiter-Glo luminescence, 24 h; inhibition, % at 10 µM; 330,000 tested, 1.4% active; AID 463195, 2010;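 active = inhibition of 40% or more at the single tested concentration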;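 also: wild-type TIM10 isogenic control strain grown at permissive 25 °C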
PfHsp90 yeast 2: growth inhibition of PfHsp90-expressing yeast, primary screen, antimalarial PfHsp90 inhibitor project, S. cerevisiae, BacTiter-Glo luminescence, single point, set 2; BacTiter-Glo ATP, 48 h; yeast lacking PDR1 and PDR3 efflux regulators; inhibition, % at 9.4 µM; 310,000 tested, 0.32% active; AID 504621, 2011;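 active = every replicate shows inhibition above about 80%, whatever the replicate mean, limit read from the data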;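 also: 0% = DMSO neutral controls and 100% = 20 µM radicicol positive controls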
SKKanGAS inh: S. pyogenes SKKanGAS growth inhibitors in kanamycin, primary screen, streptokinase expression inhibitor project, SKKanGAS strain, BacTiter-Glo luminescence. 6 h. 300,000 tested, 1.3% active. inhibition, % at 7.5 µM. AID 1662, 2009;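 active = mean replicate score, as percent of positive control median, at least 50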;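 also: strain carries kanamycin resistance gene driven by streptokinase promoter and grows in 40 µg/ml kanamycin; loss of luminescence reflects streptokinase promoter inhibition or plain growth inhibition; 0% = median of DMSO wells and 100% = positive control at its reference dose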
tim10-1 conf: growth inhibitors of tim10-1 mutant yeast, confirmation, single concentration, luminescence, S. cerevisiae; shares compounds with tim10-1 inh; S. cerevisiae tim10-1 ts strain growth, BacTiter-Glo, 24 h; inhibition, % at 20 µM; 7,400 tested, 56% active; AID 463213, 2010;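 active = inhibition of yeast growth at or above a set limit in either of two repeat tests at 20 µM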;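 also: tim10-1 mutant grown at permissive 25 °C to find synthetic lethal compounds; 0% = DMSO yeast wells and 100% = medium wells without yeast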
TIM10 conf: growth inhibitors of wild-type TIM10 yeast, confirmation, counter-screen for tim10-1 synthetic lethality project, single concentration, luminescence, S. cerevisiae | shares compounds with TIM10 inh | S. cerevisiae tim10 strain growth, BacTiter-Glo luminescence, 24 h | inhibition, % at 10 µM | 4,600 tested, 63% active | AID 463215, 2010;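 active = inhibition of yeast growth at or above a set limit in either of two replicates at 10 µM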;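 also: this counterscreen used the strain with wild-type TIM10; 0% = yeast with DMSO and 100% = medium wells lacking yeast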
An asterisk follows results filed as active; . = not tested or not shown. Sampled rows, rich in hits. Any-hit rate of the full collection: about 4.6%.

SMILES	tim23-1 inh	NALP3 yeast inh	tim10-1 inh	TIM10 inh	PfHsp90 yeast 2	SKKanGAS inh	tim10-1 conf	TIM10 conf
Cc1ccc(-c2[nH]nc(N)c2N=Nc2ccccc2C)cc1	20	29	56*	45*	-6	75*	0	46*
CCCN1C(=O)/C(=C/c2nc3ccccc3c(=O)[nH]2)c2cc(C)ccc21	27	-11	32	14	-3	11	.	.
O=C(CSc1nc2ccccc2[nH]1)N1c2ccccc2Sc2ccccc21	37	5	46*	26	-17	31	20	.
C/C(=N\OCC(=O)NC12CC3CC(CC(C3)C1)C2)c1cc2ccccc2o1	19	10	45*	40*	-17	1	22	36*
CCn1nc(C)c(CNCc2cn[nH]c2-c2cc3ccccc3o2)c1C	1	-1	9	-6	9	-5	.	.
COc1ccc(-n2nc(C(=O)NCC(=O)NCCCN3CCN(C)CC3)c3ccccc3c2=O)cc1	-1	8	-8	7	1	3	.	.
CC(=O)Oc1cccc(N2C(=O)c3ccc(C(=O)Nc4c[nH]c(=O)[nH]c4=O)cc3C2=O)c1	-8	-1	7	0	-19	5	.	.
CC(C)n1c(CSCc2ccc(Cl)cc2Cl)n[nH]c1=S	40	18	49*	41*	-2	6	24	49*
CCOC(=O)c1cnc2c(ccc3ccccc32)c1NCCN(C)C	39	26	55*	77*	-7	3	50*	50*
O=C(Cc1ccc(Br)c2ccccc12)N/N=C/c1ccccn1	7	7	41*	40*	-6	-32	21	32*
COc1ccc(-c2onc(C)c2-c2cnn(-c3ccccc3)c2)c(O)c1C	38	8	19	24	-17	-5	.	.
Fc1ccc(-c2cc(-c3ccccc3)nc(-n3cccn3)n2)cc1	42	7	51*	59*	15	-1	46*	46*
CC(=O)Nc1ccc(SCC(=O)Nc2cc(C(C)(C)C)nn2-c2ccccc2)cc1	18	0	21	8	3	-6	.	.
CC(C)N(C(=O)CSc1ccc(S(=O)(=O)N2CCCCC2)cn1)C(C)C	25	23	12	8	-16	.	.	.
O=C(CCS(=O)(=O)c1ccccc1)N(CCCN1CCOCC1)c1nc2ccccc2s1	42	49	48*	53*	26	-2	31	64*
Cc1cc(C(=O)NNC(=S)NCc2ccco2)n(C)n1	0	20	-5	4	-3	-8	.	.
COc1ccc(C(C)(C)C)cc1NC(=O)COC(=O)c1ccc([N+](=O)[O-])o1	-84	10	53*	40	60	-6	3	92*
COc1ccc(C)cc1NC(=O)COC(=O)c1ccc([N+](=O)[O-])o1	45	-5	78*	88*	2	5	74*	-36
COc1cccc(NC(=O)CN2C(=O)NC(Cc3c[nH]c4ccccc34)C2=O)c1 (configuration not stated)	2	9	14	-2	2	.	.	.
COc1cc(CCc2ccccc2)c(C(=O)O)c(O)c1CC=C(C)C	.	.	.	.	18	.	.	.
COc1ccc(S(=O)(=O)N2CCCCCC2)cc1	26	-11	33	25	-2	4	.	.
COc1cccc(N(C(=O)CNC(=O)c2ccco2)C(C(=O)NC2CCCC2)c2ccco2)c1 (configuration not stated)	21	-13	15	-3	5	4	.	.
Cc1ccccc1NC(=S)c1ccc2ccccc2n1	44	30	43*	40*	-9	29	20	37*
Cc1c(CCOC(=O)c2ccc(Cl)cc2Cl)sc[n+]1CC(=O)c1ccc(Br)cc1	13	18	8	8	-10	.	.	.
O=S(=O)(c1cccc(NC(=S)N2CCN(c3ccccc3)CC2)c1)C(F)F	20	12	33	18	-28	1	.	.
